This is part of a sample that, as a whole, favours compounds with a hit. Of some 83,000 tested, about 20% had one in any assay.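 Testing used 96-well plates and a 48-hour single-concentration exposure. Example: -40 means 40% of the starting cells died.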 Values without a mark were called inactive. The source made the active and inactive calls. Rule for the calls: active = growth percent below 10; inactive = the rest.

This assay concerns HL-60(TB) leukemia. Nature of the assay: NCI-60 one-dose screen, 48 h (100 = growth as untreated, 0 = no growth, -100 = all killed). The settings on record: 10 µM unless noted.
Turning to `CC(Br)C(Br)c1cc2c(cc1Br)OCO2` (configuration not stated), the growth was 97%.

Consider `CCOC(=O)c1c(C)nc2c(c1N)C(=O)C(=O)N2Cc1ccc(OC)cc1`, for which the growth is 46.6%.

Regarding `CC[C@@H](C(=O)[C@@H](C)[C@@H](O)[C@H](C)[C@@H]1O[C@@H]([C@@H](CC)C(=O)O)CC[C@@H]1C)[C@H]1OC2(C=C[C@@H](O)[C@]3(CC[C@@](C)([C@H]4CC[C@](O)(CC)[C@H](C)O4)O3)O2)[C@H](C)C[C@@H]1C` (some centres not stated), the growth was -45.6% (active).

Take `COC(=O)c1c2c(n3ccc(C)cc13)C(=O)c1ccccc1C2=O`: the growth was 57.6%.

On to `c1csc(C2=NN3C(C2)c2ccccc2OC3c2ccncc2)c1` (configuration not stated), for which the growth was 97.8%.

Turning to `c1ccc(-c2n(Cc3ccc4ccccc4c3)cc[n+]2Cc2ccc3ccccc3c2)cc1`, the growth is -47.6% (active).

Turning to `O=C(COc1cccc(/C=C2\COc3ccccc3C2=O)c1)c1ccccc1`, the growth is 40.3%.

Consider `CC1=C(O)C(=O)C(C(C#N)(C#N)C(C#N)C#N)C1` (configuration not stated), for which the growth is 91.7%.

For `C=CCNc1ccc2c3c(cccc13)C(=O)N(N1C(=O)c3cccc4cccc(c34)C1=O)C2=O`, the growth is 102%.

As for `CCOC(=O)c1[nH]cc2c1CCc1sc(Nc3ccccn3)nc1-2`, the growth is 75.9%.

In the case of `COc1cc(/C=C\c2cc(OC)c(OC)c(OC)c2)cc(N)c1OC`, the growth was 48.8%.

On to `Cc1ccc(C2CC(c3ccc(Nc4nc(NCCO)nc(Nc5ccc(Cl)cc5)n4)cc3)=NN2c2cc(Cl)cc(Cl)c2)cc1` (configuration not stated), for which the growth is 100%.

Turning to `Clc1cc(Cl)cc(Nc2ccc3c(OCCCN4CCOCC4)cccc3n2)c1`, the growth was 50.5%.

Regarding `CC(=O)OCC(=O)O[C@@H]1C[C@]2(C(C)C)O[C@@]1(C)[C@@H]1CC[C@@H](C)[C@H]1[C@@H]2OC(=O)/C=C/c1ccccc1`, the growth was 82.6%.

With `CC(=O)OC[C@H]1OC(Sc2sc(C(=O)c3ccc(C)cc3)c(N)c2-c2nc3ccccc3s2)[C@H](OC(C)=O)[C@@H](OC(C)=O)[C@@H]1OC(C)=O` (some centres not stated), the growth was 80%.

Take `Cc1cc(C(C)(C)C)cc(C)c1Br`: the growth was 108%.

On to `COc1cc(-c2nn(C(=O)NS(=O)(=O)c3ccccc3)cc2-c2ccncc2)ccc1Cl`, for which the growth is 98.1%.

Turning to `Cc1cc(N2CCCC2)nc(NCc2cc(Nc3ccnc4cc(Cl)ccc34)ccc2F)n1`, the growth was -61.1% (active).

As to `CCOc1ccc(NC(=O)Nc2ccc(OCC)cc2)cc1`, the growth is 96.7%.

Take `COc1cc2c(c(OC)c1OC)-c1ccc(SC)c(=O)cc1[C@@H](NC1OC(CO)C(O)C(O)C1O)CC2` (some centres not stated): the growth was -38.6% (active).

Consider `CCOC(=O)n1cc(C2=C(c3cn(C)c4ccccc34)COC2=O)c2ccccc21`, for which the growth was -23.6% (active).

For `COc1cc(/C=N/NC(=O)CCN2c3ccccc3Sc3ccccc32)cc(OC)c1OC`, the growth was 77.9%.

`O=C(Nc1cccc(Br)c1)c1cc(=O)[nH]c2ccccc12`: the growth is 108%.

Regarding `O=C(O)/C(=C/c1ccc(O)cc1)c1ccccc1`, the growth is 96%.

Consider `CCOC(=O)c1sc(NC(=O)COc2cccc(/C=C3\CCc4cc(OC)ccc4C3=O)c2)nc1C`, for which the growth is -52.9% (active).

Regarding `FC(F)(F)c1ccc2c(c1)n1cnnc1c1nncn21`, the growth was 104%.

Regarding `NS(=O)(=O)c1cc(=O)[nH]c(=O)[nH]1`, the growth was 114%.

Regarding `Cn1/c(=N\N=C\c2ccccc2OCCO)sc2ccccc21`, the growth is 92.5%.

`COc1cc(/C=C2\C(=O)N(CCCOc3cc(O)c4c(=O)cc(-c5ccccc5)oc4c3)c3ccccc32)cc(OC)c1O`: the growth is 47.2%.

For the compound `O=C(O[C@@H]1Cc2c(O)cc(O)cc2O[C@@H]1c1cc(O)c(O)c(O)c1)c1cc(O)c2c(c1)OCO2`, the growth was 91.1%.

Regarding `CC1(C)NC(=S)NC1=O`, the growth is 89.9%.

`CCN1CCN(C(=O)[C@]23CC[C@@H](C)[C@H](C)[C@@H]2C2=CC[C@@H]4[C@@]5(C)CCC(=O)C(C)(C)[C@@H]5CC[C@@]4(C)[C@]2(C)CC3)CC1`: the growth is -44.6% (active).

For the compound `CCC(=O)Oc1c(C)cc(O)c2ccccc12`, the growth was 68.8%.

Regarding `CCN(CC)S(=O)(=O)c1cccc([N+](=O)[O-])c1`, the growth was 95.5%.

`COC(=O)[C@@H](NC(=O)NC(=O)NC(=O)CI)C(C)C`: the growth is 77.9%.

Regarding `CCCCCCCCn1ccc2cc(NC(=O)Cn3cc(CN4CCN(CC)CC4)nn3)ccc21`, the growth is 63.9%.

As for `Cn1cc(-c2nonc2-c2cn(C)c3ccc(F)cc23)c2cc(F)ccc21`, the growth is 17.3%.

Values taken from PubChem BioAssay (NCI).
